High-throughput results deposited in PubChem by National Center for Advancing Translational Sciences (NCATS).
IMPase Li cell = qHTS Assay for Identifying the Cell-Membrane Permeable IMPase Inhibitors: Potentiation with Lithium; hit rate 0.35% among 210,000; AID 1457, 2008; CHO-M1 cells, IP1 TR-FRET (IP-One), carbachol + lithium; Potency, µM (doses to about 59.4 µM), for the others: at the highest dose activity, negative = IMPase inhibition, most hits filed as inhibitors;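 note: IP1 builds up when IMPase is blocked and the TR-FRET signal falls; plate controls were basal vehicle for no effect and high inhibitor control for full effect; nearly all actives have a fitted effect of over 50% in size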
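Lithium-sensitised IP1 accumulation assay; M1-expressing CHO cells treated 30 min at 37C with compound. Competitive antibody detection by time-resolved FRET followed a 10 min room-temperature lysis step.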
Luc counter = Counterscreen for Luciferase (Kinase-Glo TM) Inhibition; Luciferin 4-monooxygenase (Photuris pensylvanica), Q27757; Potency, µM (titrated, usually from 38.3 µM), inactives show at the highest dose activity change, negative = inhibition, actives largely listed as inhibitors; AID 1379, 2008; Kinase-Glo luciferase, ATP luminescence, 8 min; hit rate 0.28% among 200,000; note: nearly all actives have a fitted effect of over 60% in size
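Recombinant Kinase-Glo luciferase, 10 uM ATP (linear range), luciferin; imidazole pH 7.2 / KCl / MgCl2 / Tween / BSA buffer; 8 min RT; luminescence.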
ERK EGF block = qHTS Assay for Inhibitors of the ERK Signaling Pathway using a Homogeneous Screening Assay; Stimulation with EGF; Potency, µM (series often up to 11.5 µM), without a hit: top-dose activity change, negative = inhibition, usual class: inhibitors; AID 1454, 2008; HEK293-V1b, EGF-stimulated phospho-ERK AlphaScreen; hit rate 0.41% among 130,000;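 note: plate controls were stimulated vehicle wells for no effect and unstimulated vehicle basal for full effect; nearly all actives have a fitted effect of over 55% in size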
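Compounds are titrated over HEK293-V1b cells kept overnight in 1% FBS. After 30 min at 37C, EGF (25 nM final) triggers ERK phosphorylation for 5 min, measured by AlphaScreen in lysates.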
NPSR antagonist = qHTS Assay for Antagonists of the Neuropeptide S Receptor: cAMP Signal Transduction. Potency, µM (series often up to 38.3 µM), without a hit: at the top dose activity change, negative = inhibition, most hits filed as inhibitors. AID 1461, 2008. Q6W5P4. hit rate 1% among 220,000. CHO-NPSR cells, cAMP TR-FRET, antagonist mode; note: nearly all actives have a fitted effect of over 50% in size
Target sequence (Q6W5P4 whole entry, looked up): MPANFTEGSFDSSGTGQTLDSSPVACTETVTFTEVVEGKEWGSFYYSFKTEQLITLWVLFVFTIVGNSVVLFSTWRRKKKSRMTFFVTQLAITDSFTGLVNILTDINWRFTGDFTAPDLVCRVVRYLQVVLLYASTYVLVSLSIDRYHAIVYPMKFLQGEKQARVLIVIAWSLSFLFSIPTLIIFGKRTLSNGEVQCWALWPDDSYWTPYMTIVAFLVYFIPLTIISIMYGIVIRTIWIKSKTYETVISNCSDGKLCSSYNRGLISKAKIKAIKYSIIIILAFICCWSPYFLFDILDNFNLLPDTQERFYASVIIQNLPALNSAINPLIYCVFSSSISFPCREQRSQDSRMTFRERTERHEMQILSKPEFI
Starred values were filed as active, the others as inactive; ? = inconclusive; . = no result given; [ ] = dose if it differs, or a comment. Compounds with a hit are over-represented: about 1.1% of the library has one in this group of screens. Calls come from the whole dose curve; as a rule, active = well fitted curve in the direction sought with a large enough effect; inconclusive = small, poorly fitted or top-dose-only effect, or another doubt; inactive = no such curve, though single readings can be large; an effect the other way counts as inactive or inconclusive. Unless noted, % is set by controls: 0 for no effect and ±100 for the full control effect; potency is the fitted concentration of half-maximal effect.

SMILES	IMPase Li cell	Luc counter	ERK EGF block	NPSR antagonist
CCN(CC)c1ccc2c(c1)oc(=O)c1c(Cl)cc(=O)oc12	35%[38.3 µM]	-1%	.	4µM*
CC(=O)Nc1ccc2nc(-c3ccccn3)[nH]c2c1	-24%[38.3 µM]	11µM*	.	-15%[46.1 µM]
Cn1nc(-c2ccccn2)nc2c(=O)n(C)c(=O)nc1-2	.	.	?	2.5µM*
COc1ccc(C(=O)CSc2ccc(-c3ccccc3)nn2)cc1	23%	6%	8%	-7%
COc1ccc(-c2ccc(SC)nn2)cc1	16%	4.5µM*	-4%	-3%
COc1ccccc1-c1cncnc1NCc1cnc(C)cn1	-6%	.	.	.
CCOc1ccc(NC(=O)c2cc3c(=O)n(C)c4ccccc4c3n2C)cc1	7.9µM*	-3%	.	-14%[46.1 µM]
Cc1ccc2nc(-c3ccc(N)cc3)sc2c1	.	.	-1%[57.5 µM]	33%
Cc1c(N=C2C=C(Br)C(=O)C(Br)=C2)c(=O)n(-c2ccccc2)n1C	6%	?	?	-28%
O=C(/C(=C/O)N=Nc1ccccc1)c1cccs1	10%	-3%	?	10µM*
O=C(/C=C/c1cc2ccccc2o1)c1ccccc1O	.	.	?	2%
Cc1cccc(Nc2ncnc3nc[nH]c23)c1	7%	-4%	28µM*	3%[46.1 µM]
O=C(/C(N=Nc1cccc([N+](=O)[O-])c1)=C(/O)c1ccc(Br)cc1)C(F)(F)F	.	.	-8%[57.5 µM]	6.3µM*
CCC(=O)O[C@]1(C(=O)CCl)[C@@H](C)C[C@H]2[C@@H]3CCC4=CC(=O)C=C[C@]4(C)[C@@]3(F)[C@@H](O)C[C@@]21C	4%	0%	-16%[57.5 µM]	2µM*
COc1ccc(NC(=O)/C(Cl)=C(/Cl)S(=O)Cc2ccc(Cl)cc2)cn1 (centres undefined)	29%	-2%	?	7.9µM*
COc1ccc(CC(=O)Nc2ccc(-c3nnc(-c4ccccc4)o3)cc2)cc1OC	13µM*	-2%	.	?
N#Cc1cccc(-c2ccc3ncnc(NCc4ccccc4)c3c2)c1	19%	.	.	.
Clc1ccc(Sc2cnc3ccccc3n2)cc1	?	-2%	.	-19%[46.1 µM]
C/C(=N\NC(=S)NC1CCCCC1)c1c(F)cccc1F	36%	-1%	1%	1µM*
COc1ncnc2sc(-c3ccccc3)cc12	5%[38.3 µM]	10µM*	.	8%[46.1 µM]
COc1ccc(S(=O)(=O)N2c3ccc(Cl)cc3[C@](O)(c3ccccc3Cl)[C@@H]2C(=O)N2CCC[C@H]2C(N)=O)cc1OC	-9%	-1%	3%	.
CCSc1nc2ccccc2n1C(=O)/C=C/c1ccc(OC)c(OC)c1	19%	0%	3%	-59%
CN(C)C=Nc1ccc(Cl)c(Cl)c1	.	.	-4%[57.5 µM]	-17%
COc1ccccc1C1C(C(=O)c2cc3ccccc3o2)=C(O)C(=O)N1CCN1CCOCC1 (centres undefined)	32µM*	-3%	.	8%[46.1 µM]
O=C(c1cccc(F)c1)N1CCC[C@@]2(CCN(c3ccccn3)C2)C1	8%	-1%	-3%	.
SMILES	IMPase Li cell	Luc counter	ERK EGF block	NPSR antagonist
Cc1nc2c(c(=O)n1Cc1ccccc1Cl)c1nc3ccccc3nc1n2Cc1ccco1	30%[38.3 µM]	-1%	.	13µM*
Cc1c(C(=O)O)cccc1-n1c(C)cc(/C=N/Nc2ccc([N+](=O)[O-])cn2)c1C	.	.	-3%[57.5 µM]	10µM*
CCc1ccc(C2CC(c3ccco3)=NN2S(C)(=O)=O)cc1 (centres undefined)	-1%[38.3 µM]	11µM*	.	9%[46.1 µM]
Cc1ccc(/C=C(\C#N)C(=O)NC(C)C)o1	1%	6%	-11%	-4%
CN(Cc1ccccc1)C(=S)NC(=O)c1ccc(-c2ccccc2)cc1	10µM*	-1%	-12%	-9%[46.1 µM]
CC1(C)OCC(CSC2=C(SCC3COC(C)(C)O3)C(=O)c3ncccc3C2=O)O1 (centres undefined)	49%	-8%	-6%	.
O=C(Nc1ccc([N+](=O)[O-])cc1)Nc1ccc(OC(F)F)c(Cl)c1	8%	0%	-5%	10µM*
N#C/C(=C\c1ccc(O)c(O)c1)C(=O)OCCc1cccs1	13%	1%	-9%	.
CC(=O)c1cc2c(O)c(O)ccc2o1	.	.	.	-21%[46.1 µM]
